These results are taken from PubChem BioAssay AID1508600 (Functional Genomics Laboratory (NCATS/FGL), 2020).

The campaign covered roughly 53,000 sequences. About 3,700 (7%) were called active.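 How the source made its calls: active means gene knockdowns whose robust z-score for IL-1 alpha signal is at least 2 or at most -2, so actives lie on both sides; inactive means the rest.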 Shown is part of a subset that was picked to be rich in actives.

The nature of this test: Components of the Cytosolic LPS Sensing Pathway: Gene Identification via Genome-wide siRNA Screen. The note with it: RAW264.7 macrophages, IL-1a HTRF, actives lie on both sides, screened at 100 nM (by protocol), cells primed 5 h with Pam3CSK4 first. From the text:
Non-canonical inflammasome activation by cytosolic LPS is a critical component of the host response to Gram-negative bacterial infection, however we lack a comprehensive understanding of the cellular processes that control this pathway. Here we describe a genome-wide siRNA screen to identify genes regulating the mouse macrophage IL-1 alpha response to cytosolic LPS.
RAW264.7 cells were maintained in complete DMEM media, comprising DMEM with 4.5 g/L glucose, 10% FBS (Gemini Bio-Products, West Sacramento, CA), 2 mM Glutamine (Lonza) and 20 mM HEPES (Lonza), hereafter complete DMEM.
The RNAi screen was conducted in 384-well format using the Ambion Silencer Mouse Genome siRNA Library (#4391425), which consists of three unique, nonoverlapping, nonpooled siRNAs for each of 17,000 gene targets. siRNA reagents ([…]) were stamped into 384-well white flat-bottom microplates (Corning, 3570) using a Velocity11 VPrep liquid handling system (Agilent) integrated into a BioCel robotic platform (Agilent) in columns 1-22, leaving columns 23-24 empty for negative (Ambion, Negative control #1) and positive (mouse Casp4) controls, respectively. The median value of each plate's negative control column was used to normalize sample wells, and the positive control was used to assess transfection efficiency and assay performance.
Lipofectamine RNAiMAX Transfection Reagent ([…]; Invitrogen) was added in […] serum-free, antibiotic-free media to plate wells using a Thermo Scientific Matrix WellMate and Microplate Stacker. Plates were incubated for 45 min at room temperature to allow for the sufficient formation of siRNA-lipid complexes. Cells were seeded at a density of 1x10^4 cells per well in 20 microL media containing 20% (vol/vol) FBS without antibiotics. The final concentration of siRNA in each well was 100 nM. Cells were cultured for 48h at 37 degrees C in 5% CO2 before addition of […] of TLR ligand Pam3CSK4 for 5 hours. The medium was then removed, replaced with […] growth media and cell were transfected with […] of LipidA and TransIT-TKO (Mirus) for 24 hour. At the end of the LipidA treatment, […] of supernatant was transferred to a 384 Greiner Bio-one non-binding low volume plate and […] of IL-1a HTRF reagent (Cisbio, 62MIL1APEH) was added and incubated at room temperature overnight. The plates were read on an EnVision plate reader (PerkinElmer). Cell viability was measured by adding 20ul Cell Titer Glo to the original plate and running a luminescence read on the EnVision. The quantified IL-1a signal for each siRNA gene-targeted well was divided by the median of the negative control wells and multiplied by 100 to achieve a negative control normalized value for each well/siRNA. This normalized value was then used to generate a robust z-score by first taking the log of each value and then by subtracting the median and dividing by the […].
Background: In TR-FRET formats the signal depends on donor and acceptor labels being close together.
Take GGUUUAACUUUAAUGAUGGTT against Cacna1e: the z-score is -1.39 (inactive). Take CCGUAAGCUGUCUCUUUGUTT against Pla2g4c: the z-score is -1.97 (inactive). The result for GGGAACCAGCCAGUUCAAGTT against Ap1g2 reads 1.39 (inactive). Take CGAUACACUGGUGCCCUAUTT against Tmem201: the z-score was -0.158 (inactive). In the case of GGUAGACAGAGAAGAUAAATT against Slc35f5, the z-score is -2.01 (active). Turning to GGAGUCCUAAAGAGUUCUATT against Slc11a1, the z-score was 0.723 (inactive). The result for GGAAUAAUCCCAGAAUCAGTT against Stard6 reads 0.0758 (inactive).

In the case of GCAGAACUUGACCACUGCCTT against Defb2, the z-score is 2.58 (active).

Consider GAAGACUUCGUCCUAACAGTT against Ctsg, for which the z-score is -0.195 (inactive).

With GGUACUUUAUAGGAACAGUTT against Zbtb41, the z-score was -0.973 (inactive).

In the case of GCUUCUGUCAUAAUGAUAUTT against Pramel6, the z-score is -2.33 (active). Regarding GGCCAUAAAAUGGUAGUAUTT against Trim36, the z-score is 0.0952 (inactive). Take GCUAGAGGUGACUGAUGUCTT against Tti1: the z-score is -1.26 (inactive). CGCACUGGAUAAUAUCAGCTT against Dok5: the z-score was 0.0135 (inactive). Take CCUUGAUGCUCGUAGGAAGTT against Efr3a: the z-score was -1.11 (inactive). Take GGGAAGCAUGCAGAACAGCTT against Parg: the z-score was -1.42 (inactive). With GGGAAUCGGACCAACUUACTT against Adssl1, the z-score is 3.64 (active). Take GCCUGAAUCCGCCACAUUGTT against Cx3cl1: the z-score was 1.6 (inactive).

For the sequence GGCCUACAUACUCCUGAAGTT against Ttc21a, the z-score was -1.28 (inactive).

Turning to GCAAGUGACGGUUUAUCUGTT against Las1l, the z-score is -1.68 (inactive). For GCAGAUUGCUCAGAUUACCTT against Brip1, the z-score is 0.407 (inactive).

GGUCGUGUACUCGUUCAGUTT against Pcdh10: the z-score was 2.04 (active). Consider CGAAGAUAAUUAUGGAGCCTT against Fat4, for which the z-score is 0.548 (inactive). The result for GGACGUGAAGUGAAGUCAUTT against 1810009N02Rik reads -0.626 (inactive). In the case of GGAAAGUGUUUUCUCAUGATT against Klf9, the z-score was -0.23 (inactive). With GCUAAGAUUGUCAUGAUGUTT against Bambi, the z-score was -1.02 (inactive). As for GGUAUGAUGAUUGUUAGAUTT against Phf20, the figure is 0.141 (inactive). Regarding GGUGCUUGUGGGUAACAAGTT against Rab33a, the z-score was 1.94 (inactive). On to GGCGGAAAUCUUGAGCAAATT against Slc28a2, for which the z-score is 4.39 (active). As for GCAUGAGUUAUCAUAAUCATT against Itgb2, the figure is 1.04 (inactive); as for CGAGAUGAAUUUCUAGUAGTT against Tubgcp3, 1.47 (inactive); as for GGAUUGCAUCUUCCUCGAATT against Olfr816, -2.27 (active). Consider CCAUUGGUUUUGAGGAUAUTT against Pomp, for which the z-score is -1.18 (inactive). On to GGCGAUCCACAGGAACUCUTT against Tiam1, for which the z-score was -1.23 (inactive). With CCGCCGAUGAGUUUGUUAATT against Hsd17b3, the z-score was 1.2 (inactive). In the case of GGAGCGCGUGAAACUGUCUTT against Fbxw4, the z-score was -0.752 (inactive). Regarding CCUGUGAAUACUUUCACUCTT against Bok, the z-score was 0.115 (inactive). Consider GGUUGAGUAGUUGAUUUUCTT against Hemgn, for which the z-score is 0.663 (inactive).

As to GGCAUCACAGAAGGUUUAUTT against Rock2, the z-score is 4.17 (active). GGCAGUUUUGCAUGUGUGATT against Zfp654: the z-score is -2.23 (active). On to GGAAUCGGUGUAUUCGUUUTT against Sectm1b, for which the z-score was 0.593 (inactive). The result for GGAGAUUCUGUGCAAUGCATT against Dnajc12 reads -0.0758 (inactive).

Consider GCAAAUUUAAGAGAAGUUGTT against Dse, for which the z-score was -0.132 (inactive). With GGUAGCUAUUAAAGAAUCCTT against AW209491, the z-score was 1.12 (inactive). As for GGAACGUGAAUCUACAGCATT against Tex43, the z-score is -2.73 (active). GGCCUUUGUAGUAUCCCAGTT against Nudt16: the z-score is -0.709 (inactive). CCCAGUUGGUGUUUAUAUATT against Ppp3cb: the z-score was 0.115 (inactive).

Consider “GGGAUGGCCAUAGAACAGATT against Echdc2”, for which the z-score was -0.211 (inactive). The result for CCCUCGUCUGAAAUGGAAATT against Nploc4 reads -2.02 (active); that for GGUCACAUCGUCCUUACAGTT against Rps6ka4, -2.05 (active). GCUUUGAGAACCUUGGUAATT against Rab9b: the z-score was -0.652 (inactive). On to GGGAAAUGUUUUCCAAAGATT against Tep1, for which the z-score is 0.776 (inactive).

As to GCCACCCUUCUGGAGAUUCTT against Gm6787, the z-score is 1.49 (inactive). Turning to GCAGACUAAAAUCACGACATT against Ednra, the z-score is 2.62 (active). Regarding GGCUUCUGGACCUCAAACATT against Zfp92, the z-score is -2.14 (active). Regarding GGUCUGGAGACUUUCAGUCTT against Hexa, the z-score was 0.521 (inactive).

Take GCCAACUACGUAUAUACAUTT against 4921511C20Rik: the z-score is 2.41 (active). Consider GGUGACUUUUUGGUACAGATT against Mthfr, for which the z-score was 0.558 (inactive).

Turning to GGAGUUCUGUCCAUUUUGATT against Olfr1198, the z-score is 0.45 (inactive). In the case of GGAACACAAAAGCAAAGAUTT against Prpf38b, the z-score is 2.2 (active). In the case of GGUGUUUGAAGAGCUGACATT against Pde6b, the z-score was -1.85 (inactive).

For GGAAUUCUUGAAGAUUCCCTT against Ptpn7, the z-score was 0.884 (inactive). Consider CGAUGGAAGCACUUAUUUATT against Lep, for which the z-score was 0.984 (inactive). For GCCAACAAGCAUUCCAUUGTT against Mrap, the z-score was -0.991 (inactive). Regarding CGACUGGAAAAAGAUUGGGTT against Ttf1, the z-score was -0.219 (inactive). On to GCAGAUCGUGCGGAUCUUGTT against Bcdin3d, for which the z-score is 2.1 (active).

Turning to GGUAGAAUCCGGUUACCACTT against Tox, the z-score was 0.704 (inactive). Consider GGUAUAUGGACUGGUGGAUTT against Hrh2, for which the z-score is 0.41 (inactive). With GGAGAACAGACACAGGGUGTT against Dlgap5, the z-score is -0.284 (inactive). Consider GCUCUUUGGUCGAGAACCATT against Mup5, for which the z-score is -2.42 (active). For the sequence GCUCGUACAUCUAUGGCUATT against Psmb6, the z-score is -0.633 (inactive). As to CCUUUGCCUAUGUUUACCATT against Ropn1l, the z-score is 0.851 (inactive). GGAAGACUCACGGCUCAAATT against Ccdc124: the z-score was -1.48 (inactive).

Consider GGAGGGAAGAAACAAUCUATT against Rnf40, for which the z-score was 0.497 (inactive). In the case of GCACUGAAGCCUAGCUGUUTT against BC051142, the z-score was 1.41 (inactive). As for GGUAAAAGCUGUUUGAGAGTT against Smim3, the z-score was -3.43 (active). Take GGACUCAGAAGUGAACAUATT against Spata7: the z-score is -0.916 (inactive).

Consider CCAGGAAUCUAGAUAAUAGTT against BC031181, for which the z-score is -1.05 (inactive). In the case of CCCAGAGCCAGGUUCAAACTT against AY702103, the z-score was 0.78 (inactive).

GCGGCAUUCGUCCAAAUUGTT against Trpt1: the z-score is 0.938 (inactive). Take GGAGAUUUCUUCCAUGGUCTT against Hspa2: the z-score is 0.445 (inactive). As to GUGUACGUCUGUUAACACATT against Dad1, the z-score is -2.1 (active). “CUGGAUGCAUUAACUUCUUTT against Olfr1219”: the z-score was 0.326 (inactive).

For the sequence GGAGAAGAAGAAAAAGUCATT against BC005537, the z-score was -0.495 (inactive). For the sequence CCUCUACAAUGUAACCAACTT against Kir3dl2, the z-score was -0.183 (inactive). As for GCCGUUUACCUUAGUCUGUTT against Cyb5rl, the figure is 0.00283 (inactive); as for GGAAUGUGUUGAAAUAUGATT against P4ha3, 0.0288 (inactive). For CUGUUACCUAUCCCUCAUCTT against Sstr3, the z-score is -0.663 (inactive). Consider GGUUAAGCAGAAAUUAAGATT against Supt20, for which the z-score is -0.551 (inactive).

As to GGUGCUUAUACUUCUUUGUTT against Sgcz, the z-score was -2.42 (active). As to CCAGUUCGAUGUGGUAAUATT against St3gal5, the z-score was 1.11 (inactive). As for CCUGAGACCGAAUUUUACCTT against Cer1, the figure is -0.209 (inactive); as for GGACAUGAUGAUGAUGAUGTT against Gldn, -1.8 (inactive).

As for GGCUUGAAGAUGUCUAUGATT against Aptx, the z-score is -2.19 (active). The result for GGGACAUCAGAUUAUUCAUTT against Zfp87 reads 1.43 (inactive); that for GGUGAUGUAUGUUACGCUGTT against Srsf1, -0.00436 (inactive); that for GGGACCACCUUGAACACUATT against Slc52a3, 1.81 (inactive). With GGUGAUGCAGCAGAUCAUUTT against Nfyc, the z-score was 0.0427 (inactive). With GCCAAGCUUAAGAACUUAATT against Oas3, the z-score is 1.51 (inactive). The result for GGAGACAGAAUCAUAGUUATT against Sh3yl1 reads 0.0505 (inactive); that for GGGAUUGAUUUCAACAAUGTT against Vmn1r33, 0.464 (inactive). Take GGCAACAGUGCAUUCAAGUTT against Nptx2: the z-score is 3.39 (active). The result for GAGAAGAAAAAAUGCAGUGTT against Olfr825 reads 0.0375 (inactive); that for GGCUCACAAUUGCUGUGUATT against Psg23, -0.566 (inactive); that for CCAAUGGUCAGGAGUGUAGTT against Prpsap2, -0.766 (inactive). On to GAGUGGUUUCUAAUUCGUATT against A830031A19Rik, for which the z-score was 2.56 (active). As for GGAAUGAAGUCUGUCUUCGTT against Zdhhc7, the figure is 0.648 (inactive); as for CCUAUGAUUCAGCAAUACUTT against Col17a1, 0.677 (inactive).
